Screening results: PubChem BioAssay, National Center for Advancing Translational Sciences (NCATS)
MCF10A rerep = DNA re-replication induction in MCF 10a cells; MCF 10A DNA re-replication, Hoechst nuclear intensity, 48 h; Potency, µM (highest dose often 46.1 µM), without a hit: at the highest dose activity, positive = re-replication, actives largely listed as activators; 350,000 compounds, 2.9% hits; AID 624296; also: % of control where 0% means no effect; nearly all actives have a fitted effect of over 50% in size
HT1080-NT tox = kills 2HG-producing HT-1080-NT fibrosarcoma cells | HT-1080-NT fibrosarcoma viability, CellTiter-Glo ATP luminescence, 48 h | Potency, µM (series often up to 46.1 µM), for the others: top-dose activity, negative = less viability, usual class: cytotoxic | 360,000 compounds, 1.6% hits | AID 686970;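 also: NT is the 2HG producing partner of a matched IDH1 knockdown line; 0% = DMSO-treated cells and -100% = media-only wells without cells; nearly all actives have a fitted effect of over 55% in size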
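Fibrosarcoma NT cells, 750 per well in 5% FBS RPMI, were exposed to compound for 48 hours. Viability: CellTiter-Glo luminescence.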
HT1080 IDH1KD tx = kills HT-1080 cells with IDH1 knockdown. HT-1080 IDH1 knockdown viability, ATP luminescence, 48 h. Potency, µM (series often up to 46.1 µM), inactives show at the highest dose activity, negative = toxicity, most hits filed as cytotoxic. 360,000 compounds, 2% hits;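 also: 0% = DMSO wells and -100% = cell-free medium wells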
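% activity derives from luminescence (CellTiter-Glo), normalised to DMSO and no-cell wells. HT-1080-IDH1KD cells, 750/well, had 48 h compound exposure at 37 °C.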
KB-V1 cytotox = kills drug-selected multidrug resistant KB-V1 cells; KB-V1 MDR cells viability, CellTiter-Glo, 72 h; Potency, µM (top dose mostly 46.1 µM), hits mostly cytotoxic; 400,000 compounds, 3.4% hits; also: % is scaled to controls: 0 for no effect and ±100 for the full control effect; nearly all actives have a fitted effect of over 60% in size
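Readout: CellTiter-Glo luminescence, 10 min after addition. Cells: KB-V1 MDR subline, 72 h at 37 degrees C with compound. Analysis: corrected, normalized data fitted to concentration-effect curves.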
SW480 rerep = inducers of DNA re-replication in SW480 colon cancer cells | 340,000 compounds, 1.8% hits | SW480 DNA re-replication, Hoechst DNA content imaging, 48 h | Potency, µM (doses to about 46.1 µM), without a hit: top-dose re-replication activation, usual class: activators; also: % of control where 0% means no effect; nearly all actives have a fitted effect of over 55% in size
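Quantitative HTS format with DMSO vehicle controls; 48 hr drug incubation at 37 C, then 40 min Hoechst staining and scanning imager measurement at 405 nm excitation.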
KB-3-1 cytotox = KB-3-1 parental cell cytotoxicity; KB-3-1 viability, CellTiter-Glo ATP luminescence, 72 h; Potency, µM (titrated, usually from 46.1 µM), most hits filed as cytotoxic; 400,000 compounds, 1.4% hits; also: % is scaled to controls: 0 for no effect and ±100 for the full control effect; nearly all actives have a fitted effect of over 60% in size
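Here the drug-naive KB-3-1 line serves as comparator for MDR sub-line selectivity; cells received compound titrations, 72 h at 37 °C, then CellTiter-Glo readout.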
Active calls of the source: *; i = inactive; ? = inconclusive; . = no result given; [ ] = dose if it differs, or a comment. This is a sample that favours compounds with a hit; in the whole collection about 8% have one here. Calls follow the shape of the dose curve; as a rule, active = well fitted curve in the direction sought with a large enough effect; inconclusive = small, poorly fitted or top-dose-only effect, or another doubt; inactive = no such curve, though single readings can be large; an effect the other way counts as inactive or inconclusive. Potency is read from the fitted curve at half-maximal effect.

SMILES	MCF10A rerep	HT1080-NT tox	HT1080 IDH1KD tx	KB-V1 cytotox	SW480 rerep	KB-3-1 cytotox
COc1ccccc1N(CC(=O)Nc1ccc(C)c(Cl)c1)S(=O)(=O)c1ccc(C)cc1	.	.	.	i	.	i
COc1cccc(Nc2nc(C(N)Cc3ccc(Cl)cc3)cs2)n1 (configuration not stated)	.	23µM*	16µM*	i	.	i
S=C(NCCc1ccccc1)N1CCN(Cc2ccc(Cl)c(Cl)c2)CC1	-1%	-17%	-4%	i	13%	?
COc1ccc(S(=O)(=O)N2CCOCC2)cc1NC(=O)CCCOc1ccc(Cl)cc1C	0%	-9%	-8%	i	4%	i
CCOC(=O)c1c(-c2ccc(C)o2)csc1NC(=O)CSc1nncs1	3%	?	?	15µM*	0%	i
COc1ccc(NC(=O)CNC(=O)C23CC4CC(CC(C4)C2)C3)c(OC)c1	-22%	0%	-1%	i	4.6µM*	i
Cc1ccc(NC(=O)CS(=O)CC(=O)Nc2cnc3ccccc3c2)cc1Cl (configuration not stated)	24%	-7%	-17%	i	-1%	i
Cc1cccc(Nc2nc(N)c([N+](=O)[O-])c(NCCO)n2)c1	-1%	0%	-1%	i	-14%	i
CCOc1ccc2nc(NCCNC(=O)Nc3ccccc3)c(C#N)cc2c1	?	?	?	?	?	i
CCc1nnc(NC(=O)CSc2nc3cc4c(cc3cc2CC)OCCO4)s1	?	6%	11%	i	-4%	i
CSCC[C@H](NC(=O)C1CCN(S(=O)(=O)c2ccc(C)cc2C)CC1)c1nc2ccccc2[nH]1	3%	-4%	-1%	23µM*	14%	i
Cc1noc(C)c1NC(=O)N(C)C[C@H]1Oc2ccc(NC(=O)NC(C)C)cc2C(=O)N([C@H](C)CO)C[C@@H]1C	0%	8%	18%	i	-10%	i
CCc1ccc2nc(N3C(=O)C(O)=C(C(=O)c4ccco4)C3c3cccs3)sc2c1 (configuration not stated)	15µM*	-4%	-20%	5.8µM*	-108%	?
O=C(N/N=C/c1cc(Br)ccc1OC(=O)c1ccc(Br)cc1)c1ccncc1	10%	21µM*	?	i	?	?
Cc1ccc(S(=O)(=O)CC(O)CN2CCCC2=O)cc1 (configuration not stated)	0%	8%	-1%	i	-4%	i
COc1ccc2c(c1)[C@H]1[C@H](CO2)[C@H](c2ccccc2)[C@]2(C)C(=O)Nc3ccccc3C(=O)N12	29µM*	?	?	?	?	?
COc1ccc(C2CC(=O)N3C(=C2C#N)SCC3(O)c2ccccc2)cc1 (configuration not stated)	21%	-14%	?	21µM*	-2%	i
Cc1ccnc(NC(=O)Cn2c(=O)oc3cc(S(=O)(=O)N4CCCC4)ccc32)c1	11%	10%	8%	i	2%	i
Cc1cc(SCC(=O)N/N=C/c2ccccc2C(=O)O)c(C)cc1Br	13%	0%	-5%	?	-1%	i
CC(=O)Nc1ccc(Nc2cc(C(C)C)nc3c(-c4ccccc4)c(C)nn23)cc1	?	?	?	i	?	5.8µM*
COc1ccccc1[C@@H]1C(c2cccc(C)c2)=NN(c2ccccc2)[C@H]1C(=O)N1CCOC1=O	?	6%	-5%	i	15µM*	i
COc1ccc(NC(=O)c2ccccc2NC(=O)COc2ccccc2)cc1	0%	-1%	0%	i	0%	i
Brc1ccc(-c2c[n+]3c(n2-c2ccccc2)SCC3)cc1	?	-18%	?	i	-14%	?
OC(CNCCC1C=Nc2ccccc21)Cn1c2ccc(Cl)cc2c2cc(Cl)ccc21 (configuration not stated)	5.2µM*	?	?	?	?	?
Cn1c(C(=O)NCCC2=CCCCC2)cc2c(=O)n3ccccc3nc21	4%	?	10%	i	13%	i
SMILES	MCF10A rerep	HT1080-NT tox	HT1080 IDH1KD tx	KB-V1 cytotox	SW480 rerep	KB-3-1 cytotox
FC(F)(F)c1nnc(-c2ccccc2)nc1Sc1ccc(Cl)cc1	5.8µM*	?	?	?	?	?
COc1ccc(-c2csc(N(CCCN(C)C)C(=O)c3cc(OC)c(OC)c(OC)c3)n2)cc1	1%	-1%	-9%	i	7%	i
CCC(C)NC(=O)CSc1ccc(Cl)cc1 (configuration not stated)	-3%	-2%	-2%	i	-2%[9.22 µM]	i
C=CCc1c(OC)ccc2c1c(S(=O)(=O)c1ccc(C)cc1)cn2COC	3%	?	-16%	?	0%	i
Cc1ccc(-c2nnn(CC(=O)N(c3ccc4c(c3)OCCO4)C(C(=O)NCC3CCCO3)c3ccc(F)cc3)n2)o1 (configuration not stated)	?	-5%	-1%	i	16µM*	i
Clc1cccc(CNc2nnnn2-c2ccccc2)c1	?	-5%	-14%	23µM*	-3%	?
CCOc1ccc2ccccc2c1/C=N\NC(=O)c1ccc([N+](=O)[O-])cc1	1%	-10%	-24%	i	23µM*	i
COc1ccc(C(=O)c2sc3nc(-c4ccccc4)ccc3c2N)cc1	3.7µM*	4%	-23%	i	21µM*	?
CC(CCc1ccccc1)NC(=O)CCNC(=O)Cn1ccc2ccccc2c1=O (configuration not stated)	-35%	3%	-1%	i	?	i
CCN1CCN(Cc2cccc(Oc3ccc(Cl)cc3)c2)CC1	16µM*	?	?	?	16µM*	i
COc1ccc(CNC(=O)Nc2ccc(OC)cc2)cc1	18µM*	4%	-8%	i	?	i
CC(C)(C)OC(=O)N1CC=C2C(C#N)=C(N)C(C#N)(C#N)C(c3cccs3)C2C1 (configuration not stated)	?	-28%	-24%	9.2µM*	7%	i
CCCn1c(O)c(N=NC(=O)c2ccco2)c2ccccc21	14%	20%	15%	2.6µM*	4%	?
COc1cc([C@@H]2C[C@H]3CN(c4ccccc4)C(=O)[C@]34CCCN24)cc(OC)c1OC	18µM*	9%	-16%	i	-3%	?
Cc1ccc(-c2nnn(CC(=O)N(c3ccccc3)C(C(=O)NCC3CCCO3)c3ccc(Cl)cc3)n2)cc1 (configuration not stated)	18µM*	-18%	-18%	i	2%	i
CCCC1=C(C(=O)OCC)C(c2cccs2)n2ncnc2N1 (configuration not stated)	4%	17%	0%	?	-13%	i
CCCCNC(=O)C1(C)CCCCN1CC(=O)c1ccc(OC)cc1 (configuration not stated)	.	17%	13%	i	.	i
CC(C)CN(C(=O)COc1ccc2ccc(=O)oc2c1)C1CCS(=O)(=O)C1 (configuration not stated)	-2%	-2%	-3%	?	-3%	i
